# Experimental data published in PubChem BioAssay (NCI).
# This is part of a sample that, as a whole, favours compounds with a hit. Of some 83,000 tested, about 20% had one in any assay.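 Negative percent growth values reflect cell death: -40 means 40% of the cells present at the start died, and -100 means all died.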 Unmarked numbers belong to inactive results. The source made the active and inactive calls. How the source made its calls: active means growth percent below 10; inactive means the rest.
# System: MDA-MB-468 breast
# Test: NCI-60 one-dose screen, 48 h (100 = growth as untreated, 0 = no growth, -100 = all killed)
# Details: 10 µM unless noted
row,Compound,growth
1,COc1ccc(C2c3ccc4ccccc4c3Oc3ncnc(N)c32)cc1 (stereo not given),86.6%
2,NCCCNc1nc2ccccc2c2c(=O)c3cc(C(F)(F)F)ccc3sc12,-49.1% (active)
3,Cc1nccc2c3ccc(OCc4cn(-c5ccc(Cl)cc5)nn4)cc3n(CC(C)C)c12,-1.72% (active)
4,COc1cccc(Nc2ccnc3[nH]c4ccc([N+](=O)[O-])cc4c23)c1,23.1%
5,CCOC(=O)Nc1nn[nH]n1,101%
6,CS(=O)(=O)c1nsc(N)n1,109%
7,CSc1ccc2c3c(n(C[C@H](O)CO)c(=O)c2c1)-c1ccccc1C3=O,39.8%
8,CCNc1cc(S(=O)(=O)O)ccc1C,97.2%
9,O=C1c2cc3c(cc2-c2c1c1ccc(F)cc1c(=O)n2CCCNCCO)OCO3,-70.8% (active)
10,CC[C@]1(O)C[C@@H]2CN(CCc3c([nH]c4ccccc34)[C@@](C(=O)OC)(c3cc4c(cc3OC)N(C)[C@H]3[C@@](O)(C(N)=O)[C@H](O)[C@]5(CC)[C@@H]6C[C@@H]6CN6CC[C@]43[C@@H]65)C2)C1,43.8%
11,CCC(O)C(C)(C)C (stereo not given),115%
12,CCCC(O)Cn1ncc(C(=O)OCC)c1NC(=O)NCc1cccc(C(F)(F)F)c1 (stereo not given),79.3%
13,Cn1cc(-c2ccc(-c3cn(C)c4ncccc34)[nH]2)c2cccnc21,-23.7% (active)
14,Cc1ccc2nc(NC(=O)CSc3nc(Nc4ccc([N+](=O)[O-])cc4)c(C#N)c(-c4ccccc4)n3)sc2c1,105%
15,C=C(C)[C@@H]1CC[C@]2(CN)CC[C@]3(C)[C@H](CC[C@@H]4[C@@](C)(CCCN)[C@H](C(=C)C)CC[C@]43C)[C@@H]12,84.7%
16,O=C(/C=C/C=C/c1c(C2CC2)nc2ccccc2c1-c1ccc(F)cc1)c1cccs1,4.94% (active)
17,O=C(Nc1ccc(OS(=O)(=O)c2ccccc2)cc1)C1CCCCC1,103%
18,Nc1cccc(-c2nc3sccn3c2-c2ccnc(NCCCNS(=O)(=O)c3cccc4ccccc34)n2)c1,18.2%
19,COC(=O)[C@@]1(C)CC[C@]2(C)CC[C@]3(C)C4=CC=C5C(=CC(=O)C(O)=C5C)[C@]4(C)[C@@H](O)C[C@@]3(C)[C@@H]2C1,10.1%
20,CN(C)c1ccc(C#Cc2c(F)cccc2Cl)cc1,8.33% (active)

row,Compound,growth
1,CCN(CC)C(=O)C[N+](C)(C)CCOC(c1ccccc1)c1ccccc1,109%
2,Cc1ccc2c(c1)=C/C(=C\c1cc(-c3ccccc3)[nH]c1O)C(=O)N=2,8.74% (active)
3,CC(C)OC(=O)c1ccc2n1CCCc1cnc(Nc3ccccc3)nc1-2,44.6%
4,O=Nc1ccc(O)c2ccccc12,11.7%
5,Cc1nn(-c2ccc(Cl)cc2)c2nc3c(nc12)C(=O)C(=O)c1ccccc1-3,65.3%
6,Clc1ccc([I+]c2ccc(Cl)cc2Cl)c(Cl)c1,-37.9% (active)
7,O=C(Nc1ccc(Nc2ncccn2)cc1)NC1C=c2ccccc2=CC1 (stereo not given),110%
8,COc1cc(CCn2nnc3c(Nc4ccc(N5CCOCC5)cc4)ncnc32)cc(OC)c1,80.6%
9,O=c1c2ccccc2n(CC(O)CN2CCCC2)c2c(Br)cccc12 (stereo not given),97.1%
10,Oc1c(Cl)cc(Cl)c2ccc(CN3CCCCC3)nc12,29.3%
11,Cc1c(F)cccc1NC(=O)c1sc2nc3c(cc2c1N)CCCCC3,14.8%
12,CC(C)C[C@H](NC(=O)[C@@H](Cc1ccccc1)n1ccc(Nc2ccccc2)cc1=O)B(O)O,-19.8% (active)
13,N#Cc1cccc(/C=C(/C(=O)c2ccccc2)c2ccccc2)c1,48.9%
14,N#Cc1ccc(OCc2nc(N)nc(N)c2-c2ccc(Cl)c(Cl)c2)cc1,35.4%
15,COc1ccc2c(c1)c(-c1nn3cc(-c4ccncc4)nc3s1)cn2C,79.3%
16,Fc1ccc(Nc2ccnc(N3CCN(c4ccnc5cc(Cl)ccc45)CC3)n2)cc1,15.9%
17,Cc1ccc(-c2c3c(N)c4c(nc3nc3c2c(C)nn3-c2ccccc2)CCC4)cc1,53%
18,COC(=O)c1ccc2[nH]c(O)c(C(=Nc3ccc(N(C)C(=O)CN4CCN(C)CC4)cc3)c3ccccc3)c2c1,52.3%
19,O=S(=O)(Nc1cc(Cl)c(F)c(Cl)c1)c1ccc(-c2cnc(C3CC3)o2)cc1,13.5%
20,Nc1nc2c(c3ncccc13)C(c1ccccc1)Cc1ncccc1-2 (stereo not given),55.8%
